Measured values published in PubChem BioAssay (Tox21).
Values joined by “and” are separate entries in the source; they are usually repeats but may differ in a detail not shown here. Identical values can stand only once. Results filed as inconclusive are left out. Entries that show only a call come without a potency. Some structures have more than one record in an assay (separate samples or runs), and their calls can disagree. Active and inactive are the calls of the source. Calls follow the shape of the dose curve; as a rule, active = well fitted curve in the direction sought with a large enough effect in the repeat runs; inconclusive = weak or mixed curves; inactive = no such curve, though single readings can be large; an effect the other way counts as inactive or inconclusive.

Columns and labels:
[1] = qHTS RealTime-Glo MT Cell Viability Assay in HepG2 cells - 40 hour (AID 1224870); also: nearly all actives have a fitted effect of over 50% in size
In short: (§1)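 Real-time viability: cells seeded at 600 per well together with NanoLuc and cell-permeant prosubstrate, compounds added after 5 h incubation. Luminescence tracked at 0, 8, 16, 24, 32 and 40 h of exposure.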

[2] = qHTS RealTime-Glo MT Cell Viability Assay in HEK293 cells - 16 hour (AID 1224872); also: nearly all actives have a fitted effect of over 50% in size; also: potency is read from the fitted curve at half-maximal effect
In short: (§2)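 Luminescence generated by NanoLuc from substrate produced by living HEK293 cells served as the viability signal. Each value reflects the reading at its stated time point during continuous 40 h compound exposure at 37 C.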

[3] = qHTS RealTime-Glo MT Cell Viability Assay in HepG2 cells - 8 hour (AID 1224873); also: nearly all actives have a fitted effect of over 55% in size
In short: as §1

[4] = qHTS RealTime-Glo MT Cell Viability Assay in HEK293 cells - 40 hour (AID 1224874); details: RealTime-Glo luminescence; max response: stronger effect = lower value; also: nearly all actives have a fitted effect of over 50% in size; also: potency is read from the fitted curve at half-maximal effect
In short: (§3)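 HEK293 + NanoLuc + prosubstrate, 600 cells/well; 5 h, 37 C/5% CO2; compound 23 nL in DMSO by pintool; 37 C; luminescence read at 0, 8, 16, 24, 32 and 40 h time points.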

[5] = A CellTox Green Cytotoxicity Assay to monitor cytotoxicity in HEK293 cells - 24 hour (AID 1224875); also: series mostly up to about 77 µM; nearly all actives have a fitted effect of over 45% in size
In short: (§4)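 Tox21 screen in HEK293: membrane-impermeant cyanine dye fluoresces on binding dead-cell DNA; compound pinned 5 h post-seeding, plates held at 37 C, signal read repeatedly through 40 h.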

[6] = A CellTox Green Cytotoxicity Assay to monitor cytotoxicity in HepG2 cells - 16 hour (AID 1224876); also: nearly all actives have a fitted effect of over 45% in size
In short: (§5)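 Measurements at 0, 8, 16, 24, 32 and 40 h of treatment captured CellTox Green fluorescence in HepG2 cells that had been co-plated with reagent and preincubated 5 h at 37 C/5% CO2.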

[7] = qHTS RealTime-Glo MT Cell Viability Assay in HepG2 cells - 32 hour (AID 1224877); also: nearly all actives have a fitted effect of over 55% in size
In short: (§6)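 Tox21 10K library screened in qHTS format on HepG2 cells carrying RealTime-Glo reagents. Compounds were added after a 5 h preincubation, and the luminescent signal from continuous culture was measured repeatedly during 40 h treatment.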

[8] = A CellTox Green Cytotoxicity Assay to monitor cytotoxicity in HepG2 cells - 24 hour (AID 1224878); also: nearly all actives have a fitted effect of over 45% in size
In short: as §5

[9] = qHTS RealTime-Glo MT Cell Viability Assay in HEK293 cells - 0 hour (AID 1224880); also: top concentration of the series differs between compounds; nearly all actives have a fitted effect of over 45% in size
In short: as §3

[10] = A CellTox Green Cytotoxicity Assay to monitor cytotoxicity in HepG2 cells - 0 hour (AID 1224882); also: nearly all actives have a fitted effect of over 35% in size
In short: as §5

[11] = A CellTox Green Cytotoxicity Assay to monitor cytotoxicity in HepG2 cells - 32 hour (AID 1224883); also: nearly all actives have a fitted effect of over 50% in size; also: potency is read from the fitted curve at half-maximal effect
In short: as §5

[12] = A CellTox Green Cytotoxicity Assay to monitor cytotoxicity in HEK293 cells - 8 hour (AID 1224884); also: nearly all actives have a fitted effect of over 35% in size
In short: as §4

[13] = qHTS RealTime-Glo MT Cell Viability Assay in HepG2 cells - 16 hour (AID 1224885); also: nearly all actives have a fitted effect of over 50% in size
In short: as §6

[14] = qHTS RealTime-Glo MT Cell Viability Assay in HEK293 cells - 24 hour (AID 1224886); also: nearly all actives have a fitted effect of over 50% in size; also: potency is read from the fitted curve at half-maximal effect
In short: as §2

[15] = qHTS RealTime-Glo MT Cell Viability Assay in HEK293 cells - 8 hour (AID 1224887)
In short: as §3

[16] = A CellTox Green Cytotoxicity Assay to monitor cytotoxicity in HEK293 cells - 16 hour (AID 1224888); also: nearly all actives have a fitted effect of over 35% in size
In short: as §4

[17] = qHTS RealTime-Glo MT Cell Viability Assay in HepG2 cells - 0 hour (AID 1224889); also: nearly all actives have a fitted effect of over 50% in size
In short: as §6

[18] = A CellTox Green Cytotoxicity Assay to monitor cytotoxicity in HEK293 cells - 32 hour (AID 1224881); also: nearly all actives have a fitted effect of over 40% in size
In short: as §4

[19] = A CellTox Green Cytotoxicity Assay to monitor cytotoxicity in HepG2 cells - 40 hour (AID 1224879); also: nearly all actives have a fitted effect of over 40% in size; also: potency is read from the fitted curve at half-maximal effect
In short: as §5

SMILES | Potency [1] | Potency [2] | Potency [3] | max response [4] | Potency [5] | Potency [6] | Potency [7] | Potency [8] | Potency [9] | Potency [10] | Potency [11] | Potency [12] | Potency [13] | Potency [14] | Potency [15] | Potency [16] | Potency [17] | Potency [18] | Potency [19] | Potency [4]
O=S(=O)(O)c1cc(S(=O)(=O)O)c2c(N=Nc3ccccc3)c(O)ccc2c1 | inactive | inactive | inactive | -20.2% (inactive) | inactive | inactive | inactive | inactive | inactive | inactive | inactive | inactive | inactive | inactive | inactive | inactive | inactive | – | – | –
CC(C)(C)C1CCC(O)CC1 (stereo not drawn) | inactive | inactive | inactive | -21.7% (inactive) and -6.15% (inactive) | inactive | – | inactive | inactive | inactive | – | inactive | inactive | inactive | inactive | inactive | inactive | inactive | inactive | – | –
O=C(c1cc(O)c(O)c(O)c1)c1ccc(O)c(O)c1O | inactive | inactive | inactive | -21.1% (inactive) and -21.4% (inactive) and -9.65% (inactive) | inactive | – | inactive | inactive | inactive | inactive | inactive | inactive | inactive | inactive | inactive | inactive | – | – | – | –
OCCOCCOCCOCCO | inactive | inactive | inactive | 0.824% (inactive) and 6.75% (inactive) | inactive | – | inactive | inactive | inactive | inactive | inactive | inactive | inactive | inactive | inactive | inactive | – | inactive | inactive | –
CC[Si](OC(C)=O)(OC(C)=O)OC(C)=O | inactive | inactive | inactive | 13.5% (inactive) and 2.5% (inactive) | inactive | – | inactive | inactive | inactive | – | inactive | inactive | inactive | inactive | inactive | inactive | inactive | inactive | inactive | –
Nc1nc2ncc(CNc3ccc(C(=O)N[C@@H](CCC(=O)O)C(=O)O)cc3)nc2c(=O)[nH]1 | inactive | inactive | inactive | 21.4% (inactive) and 0.94% (inactive) | inactive | – | inactive | inactive | inactive | inactive | inactive | inactive | inactive | inactive | inactive | inactive | inactive | – | – | –
CCCCCCCCCC(=O)O | inactive | inactive | inactive | 7.81% (inactive) and 12.5% (inactive) | inactive | inactive | inactive | inactive | inactive | inactive | inactive | inactive | inactive | inactive | inactive | inactive | inactive | inactive | – | –
NCCc1ccc(O)c(O)c1 | inactive | inactive | inactive | -0.912% (inactive) and 5.76% (inactive) | inactive | inactive | inactive | inactive | inactive | inactive | inactive | inactive | inactive | inactive | inactive | inactive | – | inactive | – | –
C/C=C(C)/C=C/C=C(C)C | inactive | inactive | inactive | -28.6% (inactive) and 16.8% (inactive) | inactive | inactive | inactive | inactive | inactive | – | inactive | inactive | inactive | inactive | inactive | inactive | inactive | – | inactive | –
CC(C)(C)C(=O)C1C(=O)c2ccccc2C1=O | inactive | inactive | inactive | -29.9% (inactive) and -11.1% (inactive) | inactive | inactive | inactive | inactive | inactive | – | 54.4 µM (active) and inactive | inactive | inactive | inactive | inactive | inactive | inactive | inactive | 54.4 µM (active) and inactive | –
CC1=C(/C=C/C(C)=C/C=C/C(C)=C/CO)C(C)(C)CCC1 | inactive | inactive | inactive | -27.5% (inactive) and -20.7% (inactive) | inactive | inactive | inactive | inactive | inactive | – | inactive | inactive | inactive | inactive | inactive | inactive | inactive | inactive | inactive | –
CN(C)c1ccc(C(=N)c2ccc(N(C)C)cc2)cc1 | – | 5.43 µM (active) | – | – | inactive | – | – | inactive | inactive | – | 4.84 µM (active) and 18.8 µM (active) | inactive | – | 3.42 µM (active) and 4.2 µM (active) | inactive | inactive | inactive | – | – | 2.42 µM (active) and 2.97 µM (active)
Cc1cc(Cc2ccc(N)c(C)c2)ccc1N | inactive | inactive | inactive | -20.5% (inactive) and -29% (inactive) | inactive | inactive | inactive | inactive | inactive | inactive | inactive | inactive | inactive | inactive | inactive | inactive | – | – | – | –
